# Results as given in the antibiotic and cytotoxicity screens of Wong et al. (2023).
# Out of some 39,000 compounds screened, about 3,300 (8.5%) were called active. The full list was thinned out, with actives kept by preference.
# Test system: HepG2
# Experiment: cytotoxicity call (relative viability < 0.9)
# Conditions: 10 µM
row,Compound,cytotoxicity call
1,C[C@@H]1CN([C@H](C)CO)C(=O)c2cc(NC(=O)Nc3ccc(F)cc3)ccc2O[C@@H]1CN(C)Cc1ccc(Cl)c(Cl)c1,inactive
2,Cc1noc(C)c1NC(=O)Nc1ccc2c(c1)CC(=O)N([C@@H](C)CO)C[C@@H](C)[C@@H](CN(C)Cc1ccc(C(=O)Nc3ccccc3N)cc1)O2,inactive
3,CCCNC(=O)c1cc2c(c(-c3cccc(-c4ccc(F)cc4)c3)n1)[C@@H](CCO)N([S@](=O)C(C)(C)C)C2,inactive
4,Cc1noc(C)c1S(=O)(=O)Nc1ccc2c(c1)CC(=O)N([C@H](C)CO)C[C@@H](C)[C@@H](CN(C)S(=O)(=O)c1cccs1)O2,inactive
5,C[C@@H]1CN([C@@H](C)CO)S(=O)(=O)c2ccc(C#Cc3ccc(F)cc3)cc2O[C@H]1CN(C)C(=O)CN(C)C,inactive
6,C[C@@H]1CN([C@@H](C)CO)C(=O)c2cc(NC(=O)CCCN(C)C)ccc2O[C@@H]1CN(C)Cc1ccc(Oc2ccccc2)cc1,active
7,Cc1ccc(S(=O)(=O)N(C)C[C@@H]2Oc3ccc(NC(=O)C4CC4)cc3C(=O)N([C@@H](C)CO)C[C@H]2C)cc1,active
8,S=C1SCN(Cc2ccccc2)CN1Cc1ccccc1,active
9,Cc1noc(C)c1NC(=O)N(C)C[C@@H]1OCCCC[C@H](C)Oc2ccc(NC(=O)Nc3ccc(C(F)(F)F)cc3)cc2C(=O)N([C@@H](C)CO)C[C@@H]1C,active
10,COc1ccc(NC(=O)Nc2ccc3c(c2)CC(=O)N([C@@H](C)CO)C[C@@H](C)[C@@H](CN(C)Cc2ccc(Oc4ccccc4)cc2)O3)cc1,active
11,C[C@@H]1CN([C@H](C)CO)C(=O)c2cccc(NC(=O)Nc3ccc4c(c3)OCO4)c2O[C@H]1CN(C)C(=O)Nc1ccc(C(F)(F)F)cc1,inactive
12,CO[C@H](C(=O)[C@@H](O)[C@@H](C)O)[C@H]1Cc2cc3cc(O[C@H]4C[C@@H](O[C@H]5C[C@@H](O)[C@@H](O)[C@@H](C)O5)[C@@H](O)[C@@H](C)O4)c(C)c(O)c3c(O)c2C(=O)[C@@H]1O[C@H]1C[C@@H](O[C@H]2C[C@@H](O[C@H]3C[C@@](C)(O)[C@@H](O)[C@@H](C)O3)[C@@H](O)[C@@H](C)O2)[C@@H](O)[C@@H](C)O1,active
13,C[C@@H]1CN([C@H](C)CO)C(=O)c2cccc(NS(C)(=O)=O)c2O[C@H]1CN(C)C(=O)Nc1ccc2c(c1)OCO2,inactive
14,C[C@@H]1CCCCO[C@H](CN(C)Cc2ccc(C(=O)O)cc2)[C@H](C)CN([C@@H](C)CO)C(=O)c2cc(NC(=O)NC3CCCCC3)ccc2O1,inactive
15,C[C@H]1CN([C@@H](C)CO)C(=O)c2cccc(NS(C)(=O)=O)c2O[C@@H]1CN(C)C(=O)Nc1ccc(F)cc1,inactive
16,COc1ccccc1CNC(=O)C[C@@H]1C[C@@H]2c3cc(NC(=O)c4ccc5c(c4)OCO5)ccc3O[C@@H]2[C@@H](CO)O1,inactive
17,C=CC[C@@H](CC(=O)NCCO)C(=O)NC[C@H](OC(=O)[C@H](CC=C)CC(=O)OC(C)(C)C)c1ccccc1,inactive
18,C[C@H]1CN([C@@H](C)CO)C(=O)c2cc(Br)cnc2O[C@H]1CN(C)S(=O)(=O)c1ccccc1,inactive
19,CN(C)C1CN(S(=O)(=O)CCC2CC2)C1,inactive
20,CCCCCCCCCCCC(=O)OCN1C(=O)CCc2ccc(OCCCCN3CCN(c4cccc(Cl)c4Cl)CC3)cc21,inactive

row,Compound,cytotoxicity call
1,COc1ccc(S(=O)(=O)N(C)C[C@@H]2Oc3ccc(NC(=O)Nc4cccc(C(F)(F)F)c4)cc3CC(=O)N([C@@H](C)CO)C[C@@H]2C)cc1Cl,active
2,C[C@@H]1CN([C@H](C)CO)C(=O)c2cc(NC(=O)Nc3cccc4ccccc34)ccc2O[C@@H]1CN(C)Cc1ccc(C(F)(F)F)cc1,inactive
3,C[C@@H]1CN([C@H](C)CO)C(=O)c2cc(NC(=O)Nc3cccc4ccccc34)ccc2O[C@@H]1CN(C)S(=O)(=O)c1ccc(F)cc1,inactive
4,CCC[C@@H](O)C#Cc1cnc2c(c1)C(=O)N([C@H](C)CO)C[C@H](C)[C@H](CN(C)S(=O)(=O)c1cccs1)O2,inactive
5,COc1ccccc1-c1ccc2c(c1)O[C@H](CN(C)CC1CCOCC1)[C@@H](C)CN([C@H](C)CO)S2(=O)=O,inactive
6,O=C(C[C@@H]1CC[C@H]2[C@@H](COC[C@@H](O)CN2Cc2ccccc2F)O1)N[C@@H]1CCN(Cc2ccccc2)C1,inactive
7,COc1ccc([Si](C)(C)[C@@H]2[C@@H](CCn3cc(CCO)nn3)O[C@]3(C(=O)N(Cc4cccc(N5C(=O)c6cccc7cccc5c67)c4)c4ccccc43)[C@H]2C)cc1,active
8,C[C@H](CO)N1C[C@H](C)[C@H](CN(C)S(=O)(=O)c2cccs2)Oc2ccc(NC(=O)Nc3cccc4ccccc34)cc2CC1=O,inactive
9,O=C(C1CC1)N1CCN(c2ncccn2)CC1,inactive
10,O=C(NC1CCCCCCC1)c1ccccc1-c1ccccc1,inactive
11,C[C@@H]1CCCCO[C@@H](CN(C)Cc2ccc(Cl)c(Cl)c2)[C@H](C)CN([C@@H](C)CO)C(=O)c2cc(NC(=O)Nc3ccccc3)ccc2O1,inactive
12,COc1cc2c(cc1OC)CN(CCc1ccc(-n3nnc(-c4cc(OC)c(OC)cc4NC(=O)c4cc(=O)c5ccccc5o4)n3)cc1)CC2,inactive
13,C[C@H]1CN([C@@H](C)CO)C(=O)c2cc(NC(=O)CCCCCC(=O)Nc3ccccc3N)ccc2O[C@@H]1CN(C)C(=O)Nc1ccc(C(F)(F)F)cc1,inactive
14,Cc1c2oc3c(C)ccc(C(=O)OC(C)C4NC(=O)C(C(C)C)N(C)C(=O)CN(C)C(=O)C5CCCN5C(=O)C(C(C)C)NC4=O)c3nc-2c(C(=O)OC(C)C2NC(=O)C(C(C)C)N(C)C(=O)CN(C)C(=O)C3CCCN3C(=O)C(C(C)C)NC2=O)c(N)c1=O (stereo not drawn),active
15,COc1ccc(CN(C)C[C@@H]2OCCCC[C@@H](C)Oc3ccc(NC(=O)Nc4ccc(C(F)(F)F)cc4)cc3C(=O)N([C@H](C)CO)C[C@@H]2C)cc1,active
16,C[C@@H]1CCCCO[C@H](CN(C)Cc2ccc3c(c2)OCO3)[C@H](C)CN([C@H](C)CO)C(=O)c2cc(NC(=O)Nc3ccc(C(F)(F)F)cc3)ccc2O1,active
17,CC1CC(OC(=O)c2ccccc2O)CC(C)(C)C1 (stereo not drawn),active
18,CS(=O)(=O)N1C[C@H](NC(=O)c2cnccn2)[C@H]2OCCC[C@H]21,inactive
19,COc1ccc(CN(C)C[C@H]2OCCCC[C@H](C)Oc3ccc(NC(=O)Nc4cccc5ccccc45)cc3C(=O)N([C@H](C)CO)C[C@H]2C)cc1,inactive
20,CNC[C@@H]1OCCCC[C@H](C)Oc2ccc(NC(=O)Nc3ccc(C(F)(F)F)cc3)cc2C(=O)N([C@@H](C)CO)C[C@H]1C,inactive

row,Compound,cytotoxicity call
1,O=C(NC[C@@H](O)CO)[C@]1(Cc2ccccc2)N=C(c2ccc(OCCCO)cc2)O[C@@H]1c1ccccc1,inactive
2,C[C@H](CO)N1C[C@H](C)[C@H](CN(C)Cc2ccc(Cl)c(Cl)c2)Oc2ccc(NC(=O)Nc3ccc4c(c3)OCO4)cc2C1=O,inactive
3,CCc1c(C(=O)OC)nnn1-c1nonc1N,inactive
4,CC(C)NC(=O)Nc1cccc2c1O[C@H](CN(C)Cc1ccc(Oc3ccccc3)cc1)[C@@H](C)CN([C@H](C)CO)C2=O,inactive
5,COCCNC(=O)C[C@H]1CC[C@@H]2[C@H](COC[C@H](O)CN2C(=O)Nc2ccccc2OC)O1,active
6,C[C@@H]1CN([C@@H](C)CO)C(=O)c2cc(NC(=O)CCCN(C)C)ccc2O[C@H]1CN(C)Cc1ccccc1,inactive
7,CCCOc1cc(N)ccc1C(=O)OCCN(CC)CC.Cl,inactive
8,C[C@@H]1CN([C@@H](C)CO)C(=O)CCCn2nncc2CO[C@H]1CN(C)C(=O)Nc1ccc(N2CCN(C)CC2)cc1,inactive
9,C[C@H]1CN([C@@H](C)CO)C(=O)c2cc(NC(=O)Nc3cccc4ccccc34)ccc2O[C@H]1CN(C)Cc1ccc(C(F)(F)F)cc1,inactive
10,Cc1ccc(S(=O)(=O)Nc2ccc3c(c2)C(=O)N([C@H](C)CO)C[C@H](C)[C@H](CN(C)Cc2ccc(Cl)c(Cl)c2)OCCCC[C@H](C)O3)cc1,inactive
11,C[C@@H]1CN([C@@H](C)CO)C(=O)c2cc(-c3cccnc3)cnc2O[C@H]1CN(C)C(=O)Nc1ccc2c(c1)OCO2,inactive
12,COc1ccc(COC[C@@]23Oc4ccccc4[C@@H](NC(=S)N2C)[C@@H]3CO[Si](C)(C)C(C)(C)C)cc1,active
13,C[C@@H]1CN([C@H](C)CO)C(=O)c2cc(NC(=O)Cc3ccccc3)ccc2O[C@@H](C)CCCCO[C@H]1CN(C)S(=O)(=O)c1ccc(F)cc1,inactive
14,C[C@@H]1CN([C@@H](C)CO)C(=O)c2cc(NC(=O)C3CCCCC3)ccc2O[C@H]1CN(C)C(=O)Nc1cccc2ccccc12,inactive
15,CCCNC(=O)Nc1ccc2c(c1)OC[C@@H](C)N(Cc1ccc(-c3ccccn3)cc1)C[C@@H](C)[C@H](OC)CN(C)C2=O,inactive
16,C[n+]1ccn(C[C@@]2(C)[C@H](C(=O)O)N3C(=O)C[C@H]3S2(=O)=O)n1,inactive
17,NCc1cnc2ccccc2c1,inactive
18,CO[C@H]1CN(C)C(=O)c2cc(NC(=O)C3CCOCC3)ccc2OC[C@@H](C)N(Cc2cccnc2)C[C@@H]1C,inactive
19,C[C@@H]1CCCCO[C@H](CN(C)S(=O)(=O)c2cccs2)[C@H](C)CN([C@H](C)CO)C(=O)c2cc(NC(=O)Cc3ccccc3)ccc2O1,inactive
20,C[C@@H]1CCCCO[C@H](CN(C)S(=O)(=O)c2ccc(F)cc2)[C@H](C)CN([C@H](C)CO)C(=O)c2cc(NC(=O)NC3CCCCC3)ccc2O1,inactive
